According to PubChem BioAssay (NCATS):
Inconclusive results are not listed. Entries that show only a call come without a potency. A number with no mark means an inactive call. Active and inactive are the calls of the source. Calls follow the shape of the dose curve; as a rule, active = well fitted inhibition curve with a large enough effect; inconclusive = small, poorly fitted or top-dose-only effect; inactive = flat fitted curve, though single readings scatter.

Experiment: P-glycoprotein substrates identified in KB-8-5-11 adenocarcinoma cell line, qHTS therapeutic library screen (AID 1346987); also: nearly all actives have a fitted effect of over 65% in size
Settings: KB-8-5-11 (P-gp overexpressing) viability, CellTiter-Glo, 72 h; series mostly up to 44.5 µM
Summary of the method: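 KB-8-5-11: colchicine-selected sub-line of KB-3-1 over-expressing P-gp; assay medium lacked colchicine. 72 h drug exposure at 37 degree C, CellTiter-Glo.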
Potency is read from the fitted curve at half-maximal effect.

SMILES | Potency | activity change, negative = cytotoxicity
CCC(C)C(=O)OC1CC(C)C=C2C=CC(C)C(CCC(O)CC(O)CC(=O)O)C21 (stereo unspecified) | inactive | 
COc1ccc2[nH]c3c(-c4cccc5ccccc45)nccc3c2c1 | 920 nM (active) | 
CC(C)=CCC/C(C)=C/CC/C(C)=C/COC1OC(COC2OCC(OC3OCC(O)C(O)C3O)C(O)C2O)C(O)C(OC2OC(C)C(OC3OC(C)C(OC4OCC(OC5OC(C)C(O)C(O)C5O)C(O)C4O)C(O)C3O)C(O)C2O)C1O (stereo unspecified) |  | 7.18% [at 9.29 µM]
C[C@@]12CC[C@@H]3[C@@](CC[C@H]4[C@@]3(C)CCC[C@@]4(C)C(=O)O)(CC1=O)C2 | inactive | 
COc1ccc(C(=O)Nc2ncc(-c3ccc(C(=O)O)cc3)s2)cc1 | 2910 nM (active) | 
COc1cc(O)cc(/C=C/c2ccc(O[C@@H]3O[C@H](CO)[C@@H](O)[C@H](O)[C@H]3O)cc2)c1 | inactive | 
C[C@@H]1O[C@@H](O[C@H]2[C@@H]3C=CO[C@@H](O[C@@H]4O[C@H](CO)[C@@H](O)[C@H](O)[C@H]4O)[C@@H]3[C@@]3(CO)O[C@@H]23)[C@H](OC(=O)/C=C/c2ccc(O)c(O)c2)[C@H](O)[C@H]1O | inactive | 
CC(C)(C#N)c1ccc(N2C(=O)OCc3cnc4ccc(-c5cnc6ccccc6c5)cc4c32)cc1 | 3660 nM (active) | 
CC12CCC(C(OC3OC(COC4OCC(O)(CO)C4O)C(O)C(O)C3O)C1)C(C)(C)O2 (stereo unspecified) | inactive | 
CC(O)/C=C/C1OC(=O)CC1Nc1ccc(C(=O)O)cc1 (stereo unspecified) | inactive | 
CC12CCC3c4ccc(O)cc4CCC3C1CC(OC1OC(C(=O)O)C(O)C(O)C1O)C2O (stereo unspecified) | inactive | 
